Rab9 prom act: qHTS Assay for Rab9 Promoter Activators. Potency, µM (titrated, usually from 9.22 µM), for inactives: at the top dose activation, negative = inhibition, hits mostly activators. actives 2.8% (n = 320,000). Huh7 Rab9 promoter-luciferase reporter, luminescence, 24 h; also: % of control where 0% means no effect; nearly all actives have a fitted effect of over 60% in size
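Quantitative HTS format; Huh7 Rab9-luciferase reporter cells (1500/well) receive compound 2 h post-plating, incubate 24 h at 37 °C, then get luciferase reagent for 10 min before luminescence reading.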
SMN2 splice enh: qHTS Assay for Enhancers of SMN2 Splice Variant Expression | AID 1458, 2008 | Potency, µM (titrated, usually from 46.1 µM), without a hit: at the top dose activity change, positive = activation, hits mostly activators | actives 2.8% (n = 210,000) | HEK293 SMN2-luciferase splicing reporter, luminescence, 30-36 h; also: % of control where 0% means no effect; nearly all actives have a fitted effect of over 55% in size
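HEK293 cells carry an SMN2 minigene-luciferase reporter in which exon 7 inclusion puts luciferase in frame. Cells were seeded at 2000 cells/well, attached for 10-12 hours, then exposed to compounds for 30-36 hours at 37C before ONE-Glo luminescence.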
ELG1 genotoxic: qHTS screen for small molecules that induce genotoxicity in human embryonic kidney (HEK293T) cells expressing luciferase-tagged ELG1 | HEK293T ELG1-luciferase reporter, luminescence, 16 h | actives 1.3% (n = 330,000) | Potency, µM (series often up to 46 µM), inactives show at the top dose activity change, positive = activation, hits mostly activators; also: % of control where 0% means no effect; nearly all actives have a fitted effect of over 60% in size
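After overnight (16 hr) compound treatment at 37 °C, ELG1-luciferase HEK293T cells were lysed with ONE-Glo; luminescence quantified 30 min later at room temperature.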
FLuc modulator: qHTS profiling assay for firefly luciferase inhibitor/activator using purifed enzyme and Km concentrations of substrates (counterscreen for miR-21 project). AID 588342, 2011. Luciferin 4-monooxygenase (Photinus pyralis), P08659. actives 6.9% (n = 360,000). Potency, µM (doses to about 57.5 µM), for the others: at the highest dose activity change, negative = inhibition, actives largely listed as inhibitors. purified FLuc, Km substrates, luminescence inhibition;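 also: plate controls were vehicle for no effect and reference inhibitor for full effect; nearly all actives have a fitted effect of over 55% in size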
Target sequence (P08659 whole entry, looked up): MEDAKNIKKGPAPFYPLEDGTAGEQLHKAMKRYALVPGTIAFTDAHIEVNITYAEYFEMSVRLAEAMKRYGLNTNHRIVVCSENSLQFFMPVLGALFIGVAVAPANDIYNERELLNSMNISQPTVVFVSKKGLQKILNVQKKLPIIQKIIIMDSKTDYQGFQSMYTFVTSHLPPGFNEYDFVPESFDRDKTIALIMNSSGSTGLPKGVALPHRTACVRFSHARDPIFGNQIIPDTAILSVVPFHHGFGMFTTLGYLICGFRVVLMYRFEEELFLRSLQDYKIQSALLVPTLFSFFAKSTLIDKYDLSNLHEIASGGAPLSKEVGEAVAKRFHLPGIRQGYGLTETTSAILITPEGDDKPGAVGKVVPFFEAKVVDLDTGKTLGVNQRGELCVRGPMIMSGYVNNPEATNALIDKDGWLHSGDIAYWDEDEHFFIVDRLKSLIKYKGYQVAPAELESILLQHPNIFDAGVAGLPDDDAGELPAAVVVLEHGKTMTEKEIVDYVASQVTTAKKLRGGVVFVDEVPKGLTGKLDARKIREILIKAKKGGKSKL
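Purified P. pyralis luciferase, 10 nM final, with Km-level 10 uM D-luciferin and 10 uM ATP in 50 mM Tris acetate pH 7.5, 10 mM Mg acetate, 0.01% Tween-20, 0.05% BSA; 6-point qHTS titration about 60 µM downward; luminescence read.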
NPC1 prom act: qHTS Assay for NPC1 Promoter Activators | Potency, µM (top dose mostly 9.22 µM), for the others: at the highest dose activation, hits mostly activators | actives 2.4% (n = 320,000) | Huh7 NPC1 promoter luciferase reporter, 24 h; also: % of control where 0% means no effect; nearly all actives have a fitted effect of over 60% in size
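Luminescence from an NPC1 promoter-driven luciferase reporter in stably transfected Huh7 cells was measured after 24 h compound treatment at 37 °C, followed by 10 min ambient incubation with luciferase detection reagent.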
ELG1 repair inh: qHTS screen for small molecules that inhibit ELG1-dependent DNA repair in human embryonic kidney (HEK293T) cells expressing luciferase-tagged ELG1; HEK293T ELG1-luciferase reporter, luminescence, 16 h; DNA damage induced by 5-fluorouridine; Potency, µM (doses to about 46.1 µM), for inactives: at the top dose activity change, negative = inhibition, hits mostly inhibitors; actives 2.3% (n = 330,000); also: % is scaled to controls: 0 for no effect and ±100 for the full control effect; nearly all actives have a fitted effect of over 55% in size
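In this reporter screen, reduction of luminescence relative to DMSO vehicle indicated activity. Compounds and 5-fluorouridine were added together to 2,000 cells per well, incubated for 16 hr at 37 °C, then developed with ONE-Glo.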
Active calls of the source: *; [ ] = dose if it differs, or a comment. The list is not random: actives were taken first. Their share in the collection is about 9.2%. Calls follow the shape of the dose curve; as a rule, active = well fitted curve in the direction sought with a large enough effect; inconclusive = small, poorly fitted or top-dose-only effect, or another doubt; inactive = no such curve, though single readings can be large; an effect the other way counts as inactive or inconclusive. Potency is read from the fitted curve at half-maximal effect.

Screening CC(C)(O)[C@@H]1CCC[N+]2(C)CCCC[C@H]12 (stereo partly drawn) returned SMN2 splice enh -2.6%.
Screening Cc1cc(C(=O)Cn2cnc3ccccc3c2=O)c(C)n1C1CC1 returned Rab9 prom act inconclusive, ELG1 genotoxic 5.17µM*, FLuc modulator -15.0%, NPC1 prom act inconclusive and ELG1 repair inh inconclusive.
`Cn1c(=O)c(-c2cc(Br)ccc2N)nc2ccccc21` gave Rab9 prom act inconclusive, SMN2 splice enh 19.2%, ELG1 genotoxic inconclusive, FLuc modulator 23.9µM*, NPC1 prom act 17.9% and ELG1 repair inh inconclusive.
For Cc1ccccc1OCC(=O)NNC(=S)NC(=O)c1ccccc1[N+](=O)[O-] the results were Rab9 prom act -1.3%, SMN2 splice enh -15.4%, ELG1 genotoxic -4.0%, FLuc modulator -12.9%, NPC1 prom act 0.5% and ELG1 repair inh -5.3%.
`Cn1c(=O)n(C)c2cc(N3CCOCC3)c(NS(=O)(=O)c3ccc(Br)cc3)cc21` gave SMN2 splice enh 12.6µM* and FLuc modulator -0.2%.
COc1ccc(CNC(=O)CSc2ncc3c(n2)-c2cc(Cl)ccc2N(C)S3(=O)=O)cc1 was read as FLuc modulator 0.2%.
COc1ccc(/C=C/C(=O)N2CCC(c3nc4ccccc4o3)CC2)cc1OC was read as FLuc modulator -3.1%.
`O=C(c1cc(-c2ccccc2Cl)nc2ccccc12)N1CCOCC1` gave Rab9 prom act 3.1%, ELG1 genotoxic -4.5%, FLuc modulator 2.3%, NPC1 prom act 2.3% and ELG1 repair inh -3.1%.
O=C(Nc1ccc(Cl)cc1)N1CCC(c2ccccc2)C1 (stereo not drawn) was read as Rab9 prom act 1.12µM*, SMN2 splice enh 12.6µM*, ELG1 genotoxic inconclusive, FLuc modulator 3.79µM*, NPC1 prom act 1.58µM* and ELG1 repair inh inconclusive.
O=C(CNc1ccc(Br)cc1)c1ccccc1 was read as Rab9 prom act 6.0%, SMN2 splice enh -8.3%, ELG1 genotoxic inconclusive, FLuc modulator inconclusive, NPC1 prom act 4.5% and ELG1 repair inh inconclusive.
`COCc1cc(C)nc2sc(C(=O)Nc3cccc(OC)c3)c(N)c12` gave Rab9 prom act 3.16µM*, ELG1 genotoxic inconclusive, FLuc modulator 8.49µM*, NPC1 prom act 2.24µM* and ELG1 repair inh inconclusive.
For CCN(C(=O)c1cc2c(=O)oc3ccc(C)cc3c2s1)c1ccccc1C the results were SMN2 splice enh 3.1% and FLuc modulator 6.4%.
`Cc1cc(C)n2cc(CSc3nnc(SCc4cn5c(C)cc(C)nc5n4)s3)nc2n1` gave Rab9 prom act -3.6%, SMN2 splice enh 11.6%, ELG1 genotoxic -0.6%, FLuc modulator -1.1%, NPC1 prom act 2.1% and ELG1 repair inh -13.0%.
Oc1ccc(-c2cc(-c3ccc(O)cc3)nc(-c3ccccc3)n2)cc1 was read as Rab9 prom act -8.3%, ELG1 genotoxic 3.5%, FLuc modulator -13.5%, NPC1 prom act -2.6% and ELG1 repair inh 0.0%.
`Cc1ccc(S(=O)(=O)Nc2ccc3c(c2)nc(C)n3C)cc1` gave Rab9 prom act -6.7%, ELG1 genotoxic -4.4%, FLuc modulator 1.9%, NPC1 prom act 2.8% and ELG1 repair inh inconclusive.
`Cc1cc(C(F)(F)Cl)n2ncc(-c3ccccn3)c2n1` gave Rab9 prom act -1.7%, ELG1 genotoxic 6.1%, FLuc modulator -4.3%, NPC1 prom act 5.6% and ELG1 repair inh -0.7%.
Screening Cc1noc(C)c1COC(=O)c1cccc(S(=O)(=O)N2c3ccccc3CC2C)c1 (stereo not drawn) returned Rab9 prom act 3.6%, SMN2 splice enh -37.3%, ELG1 genotoxic -12.0%, FLuc modulator 0.5%, NPC1 prom act -6.0% and ELG1 repair inh 18.4µM*.
`CCc1cccc(NC(=O)CSc2nc3ccccc3nc2N2CCCCC2)c1` gave SMN2 splice enh 0.501µM* and FLuc modulator -1.2%.
O=C(O)c1cccc(CSc2ncn[nH]2)c1 was read as Rab9 prom act inconclusive, ELG1 genotoxic -0.8%, FLuc modulator 19µM*, NPC1 prom act 11.9% and ELG1 repair inh 9.3%.
Cc1cnn(C(=O)c2cc(-c3ccccc3)nc3ccccc23)c1 was read as Rab9 prom act 7.6%, SMN2 splice enh 7.3%, ELG1 genotoxic -3.0%, FLuc modulator 16.9µM*, NPC1 prom act 1.7% and ELG1 repair inh -1.2%.
`Cc1ccccc1OCCCSc1nc2ccccc2[nH]1` gave Rab9 prom act 2.5%, ELG1 genotoxic 0.0%, FLuc modulator 23.9µM*, NPC1 prom act 0.1% and ELG1 repair inh -10.3%.
For Cc1cc(-c2nnc(-c3cccc(Cl)c3)o2)no1 the results were Rab9 prom act 2.51µM*, ELG1 genotoxic inconclusive, FLuc modulator 5.36µM*, NPC1 prom act 3.55µM* and ELG1 repair inh inconclusive.
Screening CCN(CC)CCCNC(=O)c1nn(-c2ccc(OC)c(Cl)c2)c(=O)c2c1c1ccccc1n2C returned SMN2 splice enh -5.8% and FLuc modulator -2.1%.
For Cc1c(Cc2ccccc2)c(=O)oc2cc(OCC(=O)N3CCC(C(=O)O)CC3)ccc12 the results were Rab9 prom act -5.7%, ELG1 genotoxic 4.0%, FLuc modulator 21.3µM*, NPC1 prom act 0.1% and ELG1 repair inh inconclusive.
CCCCCCCCCCCCCCCCCCOC[C@@H](O)COP(=O)([O-])OCC[N+](C)(C)C was read as SMN2 splice enh -3.0%.
`Cc1ccccc1-c1nnc(SCc2ccc(F)cc2)o1` gave Rab9 prom act 24.4%, SMN2 splice enh -9.1%, ELG1 genotoxic inconclusive, FLuc modulator 15.1µM*, NPC1 prom act inconclusive and ELG1 repair inh inconclusive.
Screening Cc1ccc(-c2c(C#N)c(N)n3c(nc4ccccc43)c2C#N)cc1 returned Rab9 prom act -10.1%, SMN2 splice enh -118.4%, ELG1 genotoxic -27.6%, FLuc modulator 1.0%, NPC1 prom act 0.2% and ELG1 repair inh 18.4µM*.

Assay outcomes deposited in PubChem BioAssay by National Center for Advancing Translational Sciences (NCATS).
